In PubChem BioAssay (NCI):
About 83,000 compounds went through this panel and 20% of them were active in at least one assay; those are over-represented in the sample as a whole.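 Single-concentration screen, 48 h exposure, 96-well plates. Endpoint: percent growth. Below 10 = active.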 The source made the active and inactive calls.

Key:
Experiment in all cases: NCI-60 one-dose screen, 48 h (100 = growth as untreated, 0 = no growth, -100 = all killed)
Settings in all cases: 10 µM unless noted
T-47D breast = test system: T-47D breast
BT-549 breast = test system: BT-549 breast
MDA-MB-435 melanoma = test system: MDA-MB-435 melanoma
SW-620 colon = test system: SW-620 colon
MCF7 breast = test system: MCF7 breast
HCT-116 colon = test system: HCT-116 colon
KM12 colon = test system: KM12 colon
HCC-2998 colon = test system: HCC-2998 colon

Measured: growth

COc1ccc(C(=S)N2CCN(c3cccc(Cl)c3)CC2)cc1
inactive: T-47D breast 89.9% | BT-549 breast 90.8% | MDA-MB-435 melanoma 106% | SW-620 colon 101% | MCF7 breast 111% | HCT-116 colon 89.2% | KM12 colon 104%

COc1ccc(NC2=C(Sc3nc(C)cc(C)n3)C(=O)N(Cc3ccccc3)C2=O)cc1Cl
inactive: T-47D breast 41.9% [30 µM] | BT-549 breast 65.4% [30 µM] | MDA-MB-435 melanoma 86.6% [30 µM] | SW-620 colon 88.7% [30 µM] | MCF7 breast 48.4% [30 µM] | HCT-116 colon 76.9% [30 µM] | KM12 colon 99.2% [30 µM]

COc1cc2c(cc1O)CC[C@@H]1[C@@H]2CC[C@]2(C)[C@@H](OCCCN(C)C)CC[C@@H]12
active: T-47D breast -48.9% | BT-549 breast -54.4% | MDA-MB-435 melanoma -61.8% | SW-620 colon -43.1% | MCF7 breast -68.9% | HCT-116 colon -71% | KM12 colon -48.5%

CC(=O)O[C@H]1C(=O)[C@@]2(C)[C@H]([C@H](OC(=O)c3ccccc3)[C@]3(O)C[C@H](OC(=O)[C@H](OC(=O)CCC(=O)OC4CCC(S/N=C(N)/N=C(\N)N(C)C)CC4)[C@@H](NC(=O)c4ccccc4)c4ccccc4)C(C)=C1C3(C)C)[C@]1(OC(C)=O)CO[C@@H]1C[C@@H]2O (some centres undefined)
inactive: T-47D breast 46.7% | BT-549 breast 35.9% | SW-620 colon 41.7% | MCF7 breast 19.3% | KM12 colon 10.7%
active: MDA-MB-435 melanoma 5.75% | HCT-116 colon 6.14%

COc1cccc2c1C(=O)c1c(O)c3c(c(O)c1C2=O)C[C@](O)(C(=O)CO)C[C@H]3O[C@@H]1C[C@@H](NC(=O)CCCN(C)C2(c3ccc(F)cc3)CC3CCC2C3)[C@H](O)[C@@H](C)O1 (some centres undefined)
active: MDA-MB-435 melanoma -88.3% | SW-620 colon -78.5% | MCF7 breast -59% | HCT-116 colon -90.1% | KM12 colon -77.8%
inactive: T-47D breast 81.2% | BT-549 breast 58.6%

O=c1c2c3c(sc2nc(N/N=C/c2cn(-c4ccccc4)nc2-c2ccc(Cl)cc2)n1Cc1ccccc1)CCCC3
inactive: T-47D breast 105% | BT-549 breast 92.1% | MDA-MB-435 melanoma 93.4% | SW-620 colon 107% | MCF7 breast 104% | HCT-116 colon 90.3% | KM12 colon 103%

O=C1/C(=C/c2ccc(OCCCOc3ccc(Cl)cc3)cc2)N=C2SCCCN12
inactive: T-47D breast 50.5% | BT-549 breast 72.1% | MDA-MB-435 melanoma 93.2% | SW-620 colon 102% | MCF7 breast 69.5% | HCT-116 colon 45.8% | KM12 colon 70.8%

CC1SC(c2ccc(N(C)C)cc2)N(NC(=O)C(O)(c2ccccc2)c2ccccc2)C1=O (centres undefined)
inactive: T-47D breast 87.6% | BT-549 breast 93.1% | MDA-MB-435 melanoma 84.3% | SW-620 colon 104% | MCF7 breast 118% | HCT-116 colon 80.8% | KM12 colon 87.4%

COc1cc(-c2nc(C(=O)NCC(=O)NO)nn2-c2ccc(Cl)cc2)cc(OC)c1OC
inactive: T-47D breast 88.2% | BT-549 breast 105% | MDA-MB-435 melanoma 100% | SW-620 colon 97.1% | MCF7 breast 92.2% | HCT-116 colon 101% | KM12 colon 95.9%

COc1ccc(-c2nnc(SCC(=O)c3ccc(Cl)cc3)o2)cc1
inactive: T-47D breast 89.6% | BT-549 breast 105% | MDA-MB-435 melanoma 108% | SW-620 colon 107% | MCF7 breast 108% | HCT-116 colon 107% | KM12 colon 102%

CCCc1cc(=O)n2c(C(=O)Nc3cccc(C(=O)OCC)c3)c(C(=O)Nc3ccc(F)cc3)sc2n1
inactive: T-47D breast 53.9% [30 µM] | BT-549 breast 82.5% [30 µM] | MDA-MB-435 melanoma 73.4% [30 µM] | SW-620 colon 55.9% [30 µM] | MCF7 breast 57.4% [30 µM] | HCT-116 colon 17.7% [30 µM] | KM12 colon 82.9% [30 µM]

c1ccc2[nH]c(-c3ccc(Nc4nc(N5CCCC5)nc5[nH]ncc45)cc3)nc2c1
inactive: BT-549 breast 59.7%
active: T-47D breast -52.6% | MDA-MB-435 melanoma -76.6% | SW-620 colon -64.1% | MCF7 breast -21.5% | HCT-116 colon -71.8% | KM12 colon -32.6%

OCCN1CCN(c2nc(Nc3ccc(-c4nc5ccccc5[nH]4)cc3)c3cn[nH]c3n2)CC1
active: T-47D breast -68.4% | BT-549 breast -52.3% | MDA-MB-435 melanoma -89.9% | SW-620 colon -85.4% | MCF7 breast -74.4% | HCT-116 colon -80.1% | KM12 colon -73.1%

COc1ccc(CN2c3ccccc3Sc3ccccc32)cc1O
inactive: T-47D breast 27.5% | BT-549 breast 54.5% | SW-620 colon 31% | MCF7 breast 26% | HCT-116 colon 12.9% | KM12 colon 17.6%
active: MDA-MB-435 melanoma 0.932%

Cc1cc(C)nc(SC2=C(Nc3cc(Cl)ccc3O)C(=O)N(Cc3ccccc3)C2=O)n1
active: KM12 colon -23.1% [30 µM]
inactive: T-47D breast 60.8% [30 µM] | BT-549 breast 85.2% [30 µM] | MDA-MB-435 melanoma 71.6% [30 µM] | SW-620 colon 91.8% [30 µM] | MCF7 breast 46.4% [30 µM] | HCT-116 colon 83% [30 µM]

COc1cccc2c1C(=O)c1c(O)c3c(c(O)c1C2=O)C[C@](O)(C(=O)CO)C[C@H]3O[C@@H]1C[C@@H](NC(=O)CCCCCN(C)C2(c3ccc(F)cc3)CC3CCC2C3)[C@H](O)[C@@H](C)O1 (some centres undefined)
inactive: T-47D breast 86.3% | BT-549 breast 52%
active: MDA-MB-435 melanoma -17.9% | SW-620 colon -74.9% | MCF7 breast -46.2% | HCT-116 colon -91.8% | KM12 colon -68.5%

CCC#CC[C@H](O)C/C=C1/C(=O)C=C[C@@H]1C/C=C\CCCC(=O)OC
inactive: MCF7 breast 15.1%
active: T-47D breast 5.68% | BT-549 breast -0.591% | MDA-MB-435 melanoma 1.89% | SW-620 colon -12.5% | HCT-116 colon -49.7% | KM12 colon -49%

C=C1C(=O)O[C@H]2[C@H]1CC/C(COC(=O)NCc1ccc(OC)c(OC)c1)=C\CC[C@@]1(C)O[C@@H]21
active: HCT-116 colon 7.17%
inactive: T-47D breast 30.2% | BT-549 breast 75.2% | MDA-MB-435 melanoma 54.8% | SW-620 colon 14.1% | MCF7 breast 34.5% | KM12 colon 90.9%

O=C(N=Nc1c(O)[nH]c2ccc(Br)cc12)c1cc(-c2ccccc2)on1
inactive: T-47D breast 101% | BT-549 breast 104% | MDA-MB-435 melanoma 95.8% | SW-620 colon 103% | MCF7 breast 93.2% | HCT-116 colon 106% | HCC-2998 colon 103% | KM12 colon 100%

CC(C)(C)N1CCC1CN (centres undefined)
inactive: T-47D breast 96.3% | BT-549 breast 118% | MDA-MB-435 melanoma 104% | SW-620 colon 104% | MCF7 breast 126% | HCT-116 colon 99.5% | KM12 colon 107%

C=C(C)C(=O)Nc1ccc(NC(C)C)cc1
inactive: T-47D breast 100% | BT-549 breast 156% | MDA-MB-435 melanoma 117% | SW-620 colon 105% | MCF7 breast 146% | HCT-116 colon 105% | KM12 colon 109%

O=C1c2cccc3cccc(c23)C(=O)N1CCCCN1CCN(CCCCOc2ccc(-c3nc4ccc(N5CCOCC5)cc4[nH]3)cc2)CC1
inactive: T-47D breast 77.2% | BT-549 breast 91.7% | MDA-MB-435 melanoma 88.3% | SW-620 colon 95.1% | MCF7 breast 74.1% | HCT-116 colon 69.1% | KM12 colon 92.1%

CC1=CC(C)(C)Nc2ccc(Cc3ccc4c(c3)C(C)=CC(C)(C)N4)cc21
inactive: T-47D breast 76.2% | BT-549 breast 80.1% | MDA-MB-435 melanoma 120% | SW-620 colon 130% | MCF7 breast 84.2% | HCT-116 colon 83.5% | KM12 colon 105%

CCOc1ccc(-n2nc(C(=O)Nc3ccccc3)nc2-c2cc(OC)c(OC)c(OC)c2)cc1
active: MDA-MB-435 melanoma 0.193%
inactive: T-47D breast 39.4% | BT-549 breast 60.9% | SW-620 colon 36.2% | MCF7 breast 37% | HCT-116 colon 21.2% | KM12 colon 27.5%

CCOc1ccc(-n2nc(C(=O)Nc3cc(OC)c(OC)c(OC)c3)nc2-c2cc(OC)c(OC)c(OC)c2)cc1
inactive: T-47D breast 51.4% | BT-549 breast 91.4% | MDA-MB-435 melanoma 79.6% | SW-620 colon 95.5% | MCF7 breast 83.2% | HCT-116 colon 75.8% | KM12 colon 81.8%

COc1cccc(C2=NN3C(C2)c2cc(Br)cc(OC)c2OC32CCN(Cc3ccccc3)CC2)c1 (centres undefined)
inactive: T-47D breast 108% | MDA-MB-435 melanoma 98.3% | SW-620 colon 96.3% | MCF7 breast 96.3% | HCT-116 colon 114% | HCC-2998 colon 99.2% | KM12 colon 103%

O=S(=O)(Nc1ccc(NS(=O)(=O)c2ccccc2)c(Cl)c1)c1ccccc1
inactive: T-47D breast 106% | MDA-MB-435 melanoma 107% | SW-620 colon 99.1% | MCF7 breast 91.6% | HCT-116 colon 97.6% | HCC-2998 colon 104% | KM12 colon 104%

COc1ccc(CN2c3ccccc3Oc3ccccc32)cc1F
inactive: T-47D breast 58.1% | BT-549 breast 70.1% | SW-620 colon 33.6% | HCT-116 colon 31.1% | KM12 colon 40.7%
active: MDA-MB-435 melanoma -0.932%

O=C(CN(C(=O)Cn1c(=O)n2nnnc2c2ccccc21)c1ccccc1C(F)(F)F)Nc1ccc(C(F)(F)F)cc1
inactive: T-47D breast 101% | MDA-MB-435 melanoma 105% | SW-620 colon 105% | MCF7 breast 96.1% | HCT-116 colon 95.5% | HCC-2998 colon 106% | KM12 colon 110%

CC(=O)OC[C@H]1O[C@H](OC(C)=O)[C@H](NC(=O)/C=C/CCl)[C@@H](OC(C)=O)[C@@H]1OC(C)=O
inactive: T-47D breast 69.1% | BT-549 breast 85.9% | MDA-MB-435 melanoma 80.4% | SW-620 colon 26% | HCT-116 colon 60.4% | KM12 colon 80.5%

CCCCCCN(CCCCCC)C(=N)c1ccnc2ccccc12
active: HCC-2998 colon -59.9%
inactive: T-47D breast 88.1% | BT-549 breast 73.8% | MDA-MB-435 melanoma 61.8% | SW-620 colon 59.8% | HCT-116 colon 31.2% | KM12 colon 71.1%

NC(=NCCCOc1ccc(Cl)cc1)Nc1ccc(C(F)(F)F)cc1
inactive: BT-549 breast 73.2% | SW-620 colon 14.5% | KM12 colon 25.2%
active: T-47D breast 2.82% | MDA-MB-435 melanoma 8.95% | HCT-116 colon 8.24%

CN(C)CCCNc1c2ccccc2nc2ccccc12
inactive: T-47D breast 68.5% | MDA-MB-435 melanoma 96.1% | SW-620 colon 103% | MCF7 breast 92% | HCT-116 colon 99% | HCC-2998 colon 107% | KM12 colon 97.3%
